target: T1, Proteasome subunit beta (Trypanosoma cruzi) (UniProt O96673); assay: Trypanosoma cruzi proteasome chymotrypsin-like activity (TcProtChymo) assay.; format: functional; set-up: scale not given: in the data most compounds retested in dose-response had high values; settings: 9.37 µM
T1 sequence (whole entry): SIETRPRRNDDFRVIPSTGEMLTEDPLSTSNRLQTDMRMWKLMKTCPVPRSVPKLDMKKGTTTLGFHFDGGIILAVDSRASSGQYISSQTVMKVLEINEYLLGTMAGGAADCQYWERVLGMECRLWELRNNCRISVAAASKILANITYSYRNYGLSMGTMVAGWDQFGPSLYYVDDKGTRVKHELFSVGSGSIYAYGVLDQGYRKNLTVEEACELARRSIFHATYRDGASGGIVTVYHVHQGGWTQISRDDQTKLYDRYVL

Compared with `CN(C)C(=O)COC[C@]12COC[C@H]1CN(CC1CCC1)C2`, `CCCN1CCC(N(Cc2ncc(C)o2)C(C)=O)C1` (stereo not given) is higher in Percent Effect: 7.12% for the first, 22.6% for the second.

First: COCCN1CC[C@H](O)[C@@H]1Cc1ccccc1
Second: Cc1ncccc1CNCC1CCN(CC(O)c2ccccc2)CC1 (stereo not given)
The Percent Effect of the first is higher: 20% for the first, 15.3% for the second.

Going from `Cc1cc(O)nc(C2CCCN(Cc3ccncc3)C2)n1` (stereo not given) to `O=C(CSCC1CC1)N1CCCC(c2nccn2Cc2ccncc2)C1` (stereo not given), the Percent Effect falls from 10.4% to 7.37%.

First: CN(C)C(=O)c1ccc2c(c1)N(C)C(CC(=O)NCc1ccno1)CO2 (stereo not given)
Second: CNC(=O)CCNC(=O)c1cccc(Cn2nc(C)cc2C)c1
The Percent Effect of the first is higher: 20.7% for the first, 10.7% for the second.

First: COc1c(CNCc2ccc(C(=O)NC3CC3)cc2)c(C)nn1C
Second: CN(C)c1ccc(CCNC(=O)C2CCC(=O)N(C3CCCC3)C2)cc1 (stereo not given)
The Percent Effect of the first is lower: 11% for the first, 13.1% for the second.

Going from `CN(C)CC1CN(C(=O)NCc2ccccc2)Cc2nccn2C1` (stereo not given) to `COc1cccc(OCCNC(=O)CN2CCN(C)CC2C)c1` (stereo not given), the Percent Effect rises from 5.39% to 7.54%.

Going from `CC(=O)NCC(=O)N1CCC2(CC1)CN(c1cccnc1)C(=O)CO2` to `Cc1cnccc1N1CCCN(C(=O)CCCc2cn[nH]c2)CC1`, the Percent Effect falls from 26.2% to -1.06%.

Compared with `O=C(NCCN1CCOCC1)c1cc(-c2ccc3c(c2)CCO3)n[nH]1`, `O=C1NCCN1C1CCCN(Cc2coc(-c3ccc(F)cc3)n2)C1` (stereo not given) is lower in Percent Effect: 1.48% for the first, 0.898% for the second.

First: CC(C)c1cc(NC(=O)CN2CCCC2Cn2cccn2)on1 (stereo not given)
Second: O=C(c1csc(-c2cccs2)n1)N1CCCC1Cn1cccn1 (stereo not given)
The Percent Effect of the first is higher: -0.761% for the first, -4.99% for the second.

Compared with `CCC(=O)Nc1nnc(CCCOc2ccccc2)s1`, `O=C(Cn1nc(-c2ccc(F)cc2)oc1=O)Nc1ccccc1` is higher in Percent Effect: 10.3% for the first, 21.6% for the second.

Going from `Cc1cc(C)n(C2CCCN(C(=O)C3=NN(C)C(=O)CC3)C2)n1` (stereo not given) to `Cc1cc(C)n(CC2CCCCN2Cc2cscn2)n1` (stereo not given), the Percent Effect falls from 11.9% to 7.52%.

Compared with `CC1CCc2nc(O)c(C(=O)NCc3cccc(F)c3)cc2C1` (stereo not given), `CNS(=O)(=O)c1cccc(CNc2cc(C(F)(F)F)ccn2)c1` is lower in Percent Effect: 4.99% for the first, 0.54% for the second.

Going from `Cc1nc2c(c(NC3CC3)n1)CCN(C(=O)C(C)(C)O)CC2` to `Cc1cc(CNC(=O)C2CCCCN2C(=O)OC(C)(C)C)no1` (stereo not given), the Percent Effect falls from 28% to 1.29%.

First: Cc1noc(C)c1CN(C)CC1CCCN1c1cccnn1 (stereo not given)
Second: Cc1noc(C)c1CN1C(=O)[C@H]2CC[C@@H]1CN(Cc1cccnc1N)C2
The Percent Effect of the first is lower: 11.7% for the first, 23% for the second.

Going from `CCN1CC(C(=O)N2CCC(Oc3ccccc3Cl)CC2)CC1=O` (stereo not given) to `CN(CC(=O)N1CCCC1Cn1cccn1)C1CC1` (stereo not given), the Percent Effect falls from 16.7% to -0.0819%.

Going from `CCc1nc(CN(C)C2CCN(Cc3cnc(C)cn3)C2)no1` (stereo not given) to `Cc1nccn1CC1CCCN1S(=O)(=O)Cc1ccon1` (stereo not given), the Percent Effect falls from 15.5% to 14%.

First: CSc1ccc(NC(=O)Nc2ccc3c(c2)N(S(C)(=O)=O)CC3)cc1
Second: COc1ccc(NC(=O)CNc2ccc(Br)cc2F)cc1
The Percent Effect of the first is higher: 27.9% for the first, 17.7% for the second.

First: O=C(Cn1ccc2c(Cl)cccc21)N[C@@H](C(=O)O)c1ccccc1
Second: CC(NC(=O)CNCCn1cccn1)c1ccc2c(c1)CCCC2 (stereo not given)
The Percent Effect of the first is higher: 19.8% for the first, 9.46% for the second.

Going from `Cc1ccc(C2CSCCN2C(=O)c2ccsc2)o1` (stereo not given) to `Cc1cc(C)cc(N(C)S(=O)(=O)c2cc(C(=O)O)cs2)c1`, the Percent Effect falls from 8.15% to 0%.

Going from `CC(C)c1nn(C)c(N2CCOCC2)c1CN[C@H](C)CO` to `CCOc1cccc(C(C)NCc2ccc(OC)c(OC)c2OC)c1` (stereo not given), the Percent Effect rises from 3.3% to 11.2%.

organism: Homo sapiens; assay: To identify inhibition of the IFN signalling (Jak-Stat) pathway via expression of an eGFP reporter gene under the control of an IFN-stimulated response element (ISRE) containing MxA promoter.; format: functional; set-up: scale not given: direction of the effect not stated beside the values; settings: 30 µM

Compared with `CN(C)C(=O)COC[C@]12COC[C@H]1CN(CC1CCC1)C2`, `CCCN1CCC(N(Cc2ncc(C)o2)C(C)=O)C1` (stereo not given) is lower in Percent Effect: 8.3% for the first, 1.11% for the second.

Going from `COCCN1CC[C@H](O)[C@@H]1Cc1ccccc1` to `Cc1ncccc1CNCC1CCN(CC(O)c2ccccc2)CC1` (stereo not given), the Percent Effect falls from 22.1% to 3.05%.

Compared with `Cc1cc(O)nc(C2CCCN(Cc3ccncc3)C2)n1` (stereo not given), `O=C(CSCC1CC1)N1CCCC(c2nccn2Cc2ccncc2)C1` (stereo not given) is lower in Percent Effect: -0.951% for the first, -2.75% for the second.

First: CN(C)C(=O)c1ccc2c(c1)N(C)C(CC(=O)NCc1ccno1)CO2 (stereo not given)
Second: CNC(=O)CCNC(=O)c1cccc(Cn2nc(C)cc2C)c1
The Percent Effect of the first is higher: 18.1% for the first, 15.9% for the second.

Going from `COc1c(CNCc2ccc(C(=O)NC3CC3)cc2)c(C)nn1C` to `CN(C)c1ccc(CCNC(=O)C2CCC(=O)N(C3CCCC3)C2)cc1` (stereo not given), the Percent Effect falls from 9.67% to 1.03%.

Going from `CN(C)CC1CN(C(=O)NCc2ccccc2)Cc2nccn2C1` (stereo not given) to `COc1cccc(OCCNC(=O)CN2CCN(C)CC2C)c1` (stereo not given), the Percent Effect rises from 3.73% to 11.6%.

Compared with `CC(=O)NCC(=O)N1CCC2(CC1)CN(c1cccnc1)C(=O)CO2`, `Cc1cnccc1N1CCCN(C(=O)CCCc2cn[nH]c2)CC1` is higher in Percent Effect: -0.0812% for the first, 4.4% for the second.

Going from `O=C(NCCN1CCOCC1)c1cc(-c2ccc3c(c2)CCO3)n[nH]1` to `O=C1NCCN1C1CCCN(Cc2coc(-c3ccc(F)cc3)n2)C1` (stereo not given), the Percent Effect rises from -12.9% to 57.5%.

First: CC(C)c1cc(NC(=O)CN2CCCC2Cn2cccn2)on1 (stereo not given)
Second: O=C(c1csc(-c2cccs2)n1)N1CCCC1Cn1cccn1 (stereo not given)
The Percent Effect of the first is higher: 15.3% for the first, -2.06% for the second.

Going from `CCC(=O)Nc1nnc(CCCOc2ccccc2)s1` to `O=C(Cn1nc(-c2ccc(F)cc2)oc1=O)Nc1ccccc1`, the Percent Effect rises from -7.47% to 7.21%.

Going from `Cc1cc(C)n(C2CCCN(C(=O)C3=NN(C)C(=O)CC3)C2)n1` (stereo not given) to `Cc1cc(C)n(CC2CCCCN2Cc2cscn2)n1` (stereo not given), the Percent Effect falls from 23.2% to 12.4%.

Compared with `CC1CCc2nc(O)c(C(=O)NCc3cccc(F)c3)cc2C1` (stereo not given), `CNS(=O)(=O)c1cccc(CNc2cc(C(F)(F)F)ccn2)c1` is higher in Percent Effect: 9.92% for the first, 38.2% for the second.

First: Cc1nc2c(c(NC3CC3)n1)CCN(C(=O)C(C)(C)O)CC2
Second: Cc1cc(CNC(=O)C2CCCCN2C(=O)OC(C)(C)C)no1 (stereo not given)
The Percent Effect of the first is higher: 23.3% for the first, 4.89% for the second.

Going from `Cc1noc(C)c1CN(C)CC1CCCN1c1cccnn1` (stereo not given) to `Cc1noc(C)c1CN1C(=O)[C@H]2CC[C@@H]1CN(Cc1cccnc1N)C2`, the Percent Effect rises from 11.2% to 31.8%.

First: CCN1CC(C(=O)N2CCC(Oc3ccccc3Cl)CC2)CC1=O (stereo not given)
Second: CN(CC(=O)N1CCCC1Cn1cccn1)C1CC1 (stereo not given)
The Percent Effect of the first is higher: 42.2% for the first, 3.19% for the second.

Compared with `CCc1nc(CN(C)C2CCN(Cc3cnc(C)cn3)C2)no1` (stereo not given), `Cc1nccn1CC1CCCN1S(=O)(=O)Cc1ccon1` (stereo not given) is lower in Percent Effect: 26.6% for the first, 7.78% for the second.

Going from `CSc1ccc(NC(=O)Nc2ccc3c(c2)N(S(C)(=O)=O)CC3)cc1` to `COc1ccc(NC(=O)CNc2ccc(Br)cc2F)cc1`, the Percent Effect rises from 30.8% to 39.2%.

Compared with `O=C(Cn1ccc2c(Cl)cccc21)N[C@@H](C(=O)O)c1ccccc1`, `CC(NC(=O)CNCCn1cccn1)c1ccc2c(c1)CCCC2` (stereo not given) is higher in Percent Effect: -11.3% for the first, -3.61% for the second.

Going from `Cc1ccc(C2CSCCN2C(=O)c2ccsc2)o1` (stereo not given) to `Cc1cc(C)cc(N(C)S(=O)(=O)c2cc(C(=O)O)cs2)c1`, the Percent Effect rises from -0.446% to 12.5%.

Compared with `CC(C)c1nn(C)c(N2CCOCC2)c1CN[C@H](C)CO`, `CCOc1cccc(C(C)NCc2ccc(OC)c(OC)c2OC)c1` (stereo not given) is higher in Percent Effect: -5.23% for the first, 43.6% for the second.

From ChEMBL document CHEMBL3988442, “University of Dundee, Small-Polar-MMV Screening Library” (2021)
